The source of these data is PubChem BioAssay (NCATS).

Inconclusive results are not listed. Where a call stands in place of a potency, no number is given. Activity calls are given as the source filed them. Calls come from the whole dose curve; as a rule, active = well fitted inhibition curve with a large enough effect; inconclusive = small, poorly fitted or top-dose-only effect; inactive = flat fitted curve, though single readings scatter.

This test deals with CRL-7250. As to the kind of experiment: qHTS assay to identify novel small-molecules to repurpose for Merkel cell carcinoma treatment (AID 1296009). Note: nearly all actives have a fitted effect of over 60% in size. Particulars: MCC and control cell lines, CellTiter-Glo viability, 72 h; series mostly up to 92 µM. The method in brief: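 Cell viability measured by CellTiter-Glo following 72 hr compound treatment at 37 degree celsius, with NPC and MIPE libraries tested in 8- and 11-point concentration series.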
In the case of `CC1=C2C(=O)C=C(CO)C2[C@H]2OC(=O)[C@H](C)[C@@H]2[C@@H](OC(=O)Cc2ccc(O)cc2)C1` (some centres not stated), the Potency entry was “inactive”.

On to `CC(=O)c1c(C)cc(O[C@@H]2O[C@H](CO)[C@@H](O)[C@H](O)[C@H]2O)cc1O`, for which the Potency result was “inactive”.

In the case of `CC1(C)CC=C(c2cnc3ccccc3c2)c2cc(C(=O)Nc3ccc(C(=O)O)cc3)ccc21`, the Potency result is “inactive”.

For `C[C@@H]1O[C@@H](O[C@H]2[C@H](O[C@H]3CC[C@@]4(C)C(CC[C@]5(C)C4CC=C4[C@@H]6CC(C)(C)CC[C@]6(C(=O)O[C@@H]6OC[C@H](O)[C@H](O)[C@H]6O[C@@H]6O[C@@H](C)[C@H](O[C@@H]7O[C@H](CO)[C@@H](O)[C@H](O)[C@H]7O)[C@H](O)[C@H]6O)[C@H](O)C[C@]45C)C3(C)C)O[C@H](CO)[C@@H](O[C@@H]3OC[C@@H](O)[C@H](O)[C@H]3O)[C@@H]2O)[C@H](O)[C@H](O)[C@H]1O` (some centres not stated), the outcome was “inactive [at 9.27 µM]”.

Regarding `CC(=O)OC1C(C)C2C(OC3OC(CO)C(O)C(O)C3O)OC=C(C(=O)O)C2C1OC(=O)c1ccccc1` (configuration not stated), the Potency result is “inactive”.

On to `CN1CCc2cc3c(cc2C(=O)Cc2cc4c(cc2C1)OCO4)OCO3`, for which the Potency result is “inactive”.

With `C=C[C@H]1C(O[C@@H]2O[C@H](CO)[C@@H](O)[C@H](O)[C@H]2O)OC=C2C(=O)N3CCc4c([nH]c5ccccc45)[C@H]3C[C@H]21` (some centres not stated), the Potency entry was “inactive”.

Regarding `COC(=O)C(CC1(O)c2ccccc2N2C(=O)C(C)(C)N(O)C21)n1cnc2ccccc2c1=O` (configuration not stated), the Potency result was “inactive”.

As for `Cc1nc2ccc(CN(C)c3ccc(C(=O)NC(CCC(=O)O)C(=O)O)s3)cc2c(=O)[nH]1` (configuration not stated), the Potency entry is “inactive”.

In the case of `CN(Cc1ccc(C(=O)O)cc1)c1ccc(OCc2c(-c3c(Cl)cccc3Cl)noc2C2CC2)nc1C(F)(F)F`, the Potency entry was “inactive”.

Turning to `CC(O)C(C)n1ncn(-c2ccc(N3CCN(c4ccc(OCC5COC(Cn6cncn6)(c6ccc(Cl)cc6Cl)O5)cc4)CC3)cc2)c1=O` (configuration not stated), the Potency entry was “inactive”.

Turning to `CC#C[C@@H](CC(=O)O)c1ccc(OCc2ccc(CN3CCC4(C=Cc5ccccc54)CC3)s2)cc1`, the Potency result was “inactive”.

For the compound `O=C(NC1CCN(CC(F)(F)F)CC1)c1ccc(-c2cccc(F)c2)nc1`, the Potency result was “inactive”.

`COc1ncc2cc(C(=O)Nc3cc(C(=O)NCc4cccc(Cl)c4)ccc3Cl)c(=O)[nH]c2n1`: the Potency result was “inactive”.

Turning to `COc1cc(Nc2nc3c(s2)CCCC3c2ccccc2)ccc1-n1cnc(C)c1` (configuration not stated), the outcome was “inactive [at 9.27 µM]”.

For `CC1(C)CC[C@]2(C(=O)O)CC[C@]3(C)C(=CCC4[C@@]5(C)C[C@@H](O)[C@H](O)[C@](C)(CO)C5CC[C@]43C)[C@@H]2[C@@H]1O` (some centres not stated), the Potency result is “inactive”.

For the compound `CC1(C)CC[C@]2(C(=O)O)CC[C@]3(C)C(=CCC4[C@@]5(C)C[C@H](O)[C@H](O[C@@H]6OC[C@H](O)[C@H](O)[C@H]6O)[C@@](C)(CO)C5CC[C@]43C)[C@@H]2C1` (some centres not stated), the Potency result was “inactive”.

For `O=C(O)CC1(O)C(=O)Nc2ccccc21` (configuration not stated), the Potency result was “inactive”.

On to `C=C1CC[C@@H]2[C@@](C)(CO[C@@H]3O[C@H](CO)[C@@H](O)[C@H](O)[C@H]3O)[C@H](O)CC[C@@]2(C)[C@@H]1CC/C(C)=C/CO[C@@H]1O[C@H](CO)[C@@H](O)[C@H](O)[C@H]1O`, for which the Potency entry is “inactive”.

On to `COC1CC(O[C@H]2CC[C@@]3(C)C(=CC[C@]4(O)C3[C@H](OC(C)=O)[C@@H](OC(=O)c3ccccc3)[C@]3(C)[C@@H](C(C)=O)CC[C@@]34O)C2)OC(C)C1OC1CC(OC)C(OC2CC(OC)C(OC3OC(C)C(OC4OC(CO)C(O)C(O)C4O)C(OC)C3O)C(C)O2)C(C)O1` (some centres not stated), for which the outcome was “inactive [at 9.27 µM]”.

As for `COC(=O)C1=COC(O[C@@H]2O[C@H](COC(=O)/C=C/c3ccc(O)cc3)[C@@H](O)[C@H](O)[C@H]2O)C2C(CO)=CCC12` (some centres not stated), the Potency entry is “inactive”.

For the compound `O=C(c1ccc(C#Cc2cccc(F)c2)cn1)N1CC2CC2C1` (configuration not stated), the Potency entry is “inactive”.

On to `C[C@@H]1C[C@H]2OC(=O)[C@@]3(C)CCC[C@](C)(C23)[C@@]1(O)CCC1=CC(=O)OC1O` (some centres not stated), for which the Potency result is “inactive”.

For the compound `C=CC(C)(O)CC/C=C(\C)C(=O)O[C@@H]1[C@@H](O)[C@H](OC(C)(C=C)CC/C=C(\C)C(=O)O)O[C@H](CO)[C@H]1OC(=O)/C(C)=C/CCC(C)(O)C=C` (some centres not stated), the Potency entry is “inactive”.

Turning to `Cc1c(N2C(=O)c3ccc(C(=O)O)cc3C2=O)c(=O)n(-c2ccccc2)n1C`, the Potency result is “inactive”.

For `CC1(C)OC[C@H](NC(=O)Nc2ccc(Br)cc2Br)[C@H](c2ccccc2)O1`, the Potency entry is “inactive”.

Turning to `COc1ccc(CCN(C)CCCOc2nsc(-c3ccccc3)n2)cc1OC`, the Potency entry is “inactive”.
